PubChem BioAssay (NCI)
The panel holds about 79,000 compounds, 15% with a hit somewhere; the sample as a whole holds those more often. Active and inactive are the calls of the source. Cut-off read from the data, not from the text of the source: active = growth inhibition above about 70%; inactive = the rest.

How the values were obtained:
[1] = NCI Yeast Anticancer Drug Screen. Data for the wt1 strain (AID 149);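 note: 0% = growth of vehicle-treated wt1 cultures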; settings: S. cerevisiae wt1 strain (SPY 50644) growth inhibition, stronger effect = higher value
Method in brief: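 Yeast wt1 strain exposed to compounds; growth inhibition measured relative to vehicle-treated controls.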

[2] = NCI Yeast Anticancer Drug Screen. Data for the rad50EPP+ strain (AID 151);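 note: 0% = growth of vehicle-treated control cultures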; settings: S. cerevisiae rad50 mutant strain, stronger effect = higher value
Method in brief: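 Vehicle-normalised growth inhibition; rad50EPP+ yeast strain, altered in DNA damage repair, compound-treated.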

[3] = NCI Yeast Anticancer Drug Screen. Data for the mgt1 strain (AID 153); settings: S. cerevisiae mgt1 mutant growth inhibition, stronger effect = higher value
Method in brief: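 Vehicle-normalized growth inhibition is determined in mgt1 yeast, a strain selected for a defined alteration in DNA repair or cell cycle control.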

[4] = NCI Yeast Anticancer Drug Screen. Data for the rad50 strain (AID 155);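 note: 0% = growth of vehicle-only cultures of the same strain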; settings: S. cerevisiae rad50 strain growth inhibition, stronger effect = higher value
Method in brief: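 Yeast carrying a defined DNA repair defect were exposed to test compounds, and growth was compared with vehicle-treated controls to give percent inhibition.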

[5] = NCI Yeast Anticancer Drug Screen. Data for the mec2-1 strain (AID 157); settings: S. cerevisiae mec2-1 strain, stronger effect = higher value
Method in brief: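 Mutant yeast (mec2-1) grown with compound; growth inhibition relative to vehicle control reported.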

[6] = NCI Yeast Anticancer Drug Screen. Data for the rad14 strain (AID 159);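 note: 0% = growth of vehicle-treated control cultures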; settings: S. cerevisiae rad14 strain growth inhibition, stronger effect = higher value
Method in brief: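 Yeast cells carrying a defined DNA-repair defect were exposed to compounds, and growth inhibition was calculated relative to vehicle-treated control cultures.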

[7] = NCI Yeast Anticancer Drug Screen. Data for the sgs1 mgt1 strain (AID 161);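 note: 0% = growth of cultures given vehicle only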; settings: S. cerevisiae sgs1 mgt1 strain, stronger effect = higher value
Method in brief: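 Yeast cells carrying a defined DNA-repair defect were exposed to test compounds. Growth inhibition was measured relative to vehicle-treated controls.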

[8] = NCI Yeast Anticancer Drug Screen. Data for the CLN2oe strain (AID 163);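 note: 0% = growth of vehicle-only control cultures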; settings: S. cerevisiae CLN2oe strain, stronger effect = higher value
Method in brief: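 Compounds are applied to yeast harbouring a defined cell-cycle control change; reduced growth compared with vehicle-treated controls gives the value.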

[9] = NCI Yeast Anticancer Drug Screen. Data for the cln2 rad14 strain (AID 165);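 note: 0% = growth equal to vehicle treated cultures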; settings: S. cerevisiae cln2 rad14 strain, stronger effect = higher value
Method in brief: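 Readout is yeast growth inhibition versus vehicle-treated controls, using a strain with cln2 and rad14 alterations exposed to compound.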

[10] = NCI Yeast Anticancer Drug Screen. Data for the bub3 strain (AID 167); settings: S. cerevisiae bub3 mutant strain, stronger effect = higher value
Method in brief: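 Compounds were applied to a genetically altered yeast strain carrying a cell-cycle control defect. Growth inhibition was scored against vehicle-treated controls.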

[11] = NCI Yeast Anticancer Drug Screen. Data for the wt2 strain (AID 169);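 note: 0% = growth of vehicle-treated yeast cultures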; settings: S. cerevisiae wt2 strain growth inhibition, stronger effect = higher value
Method in brief: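 Against vehicle-treated controls, the growth of yeast exposed to each compound was compared, and the inhibition was recorded.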

[12] = NCI Yeast Anticancer Drug Screen. Data for the mlh1 strain (AID 171);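 note: 0% = growth of vehicle-treated control cultures of the same strain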; settings: S. cerevisiae mlh1 strain growth inhibition, stronger effect = higher value
Method in brief: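 Measured: yeast growth. Reference: vehicle-treated controls. Organism: strain with a defined alteration affecting DNA damage repair or cell cycle control, treated with compound.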

[13] = NCI Yeast Anticancer Drug Screen. Data for the sgs1 strain (AID 173);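 note: 0% = growth of vehicle-only control cultures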; settings: S. cerevisiae sgs1 mutant, stronger effect = higher value
Method in brief: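 Each compound was added to cultures of the altered yeast strain. Growth was recorded, and inhibition was derived by comparison with vehicle controls.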

[14] = NCI Yeast Anticancer Drug Screen. Data for the rad18 strain (AID 177); settings: S. cerevisiae rad18 mutant growth inhibition, stronger effect = higher value
Method in brief: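 Vehicle-treated cultures served as the baseline for scoring compound-induced growth inhibition in DNA-repair-mutant yeast.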

[15] = at 5.0 µM (retest, dose inferred, filed as 0.5)
[16] = at 50.0 µM (retest, dose inferred, filed as 5.0)

Measured: growth inhibition

CCOC(=O)C(NC(=O)c1ccccc1)[CH](c1ccccc1)[Sn]([c]1ccccc1)([c]1ccccc1)[c]1ccccc1 (stereo not given)
inactive: [1]; at 1.2 µM -81% | [1]; at 3.7 µM 0% | [1]; at 11.0 µM 0% | [1]; at 33.0 µM 11% | [2]; at 1.2 µM -2% | [2]; at 3.7 µM 2% | [2]; at 11.0 µM 3% | [2]; at 33.0 µM 3% | [2]; at 100.0 µM -6% | [3]; at 1.2 µM -1% | [3]; at 3.7 µM 2% | [3]; at 11.0 µM 2% | [3]; at 33.0 µM 17% | [4]; at 1.2 µM 0% | [4]; at 3.7 µM 3% | [4]; [15] -4% | [4]; at 11.0 µM 4% | [4]; at 33.0 µM 21% | [5]; at 1.2 µM 0% | [5]; at 3.7 µM 1% | [5]; [15] -3% | [5]; at 11.0 µM 1% | [5]; at 33.0 µM 17% | [5]; [16] 40% | [6]; at 1.2 µM 2% | [6]; at 3.7 µM 2% | [6]; at 11.0 µM 4% | [6]; at 33.0 µM 17% | [7]; [15] -4% | [7]; [16] 36% | [8]; at 1.2 µM -5% | [8]; at 3.7 µM -11% | [8]; at 11.0 µM -15% | [8]; at 33.0 µM -6% | [9]; [15] -7% | [9]; [16] 19% | [10]; at 1.2 µM -7% | [10]; at 3.7 µM -4% | [10]; [15] -11% | [10]; at 11.0 µM -6% | [10]; at 33.0 µM 10% | [10]; [16] 59% | [11]; at 1.2 µM -3% | [11]; at 3.7 µM -2% | [11]; at 11.0 µM -1% | [11]; at 33.0 µM 35% | [12]; at 1.2 µM 0% | [12]; at 3.7 µM 0% | [12]; at 11.0 µM 0% | [12]; at 33.0 µM 17% | [13]; at 1.2 µM 1% | [13]; at 3.7 µM 4% | [13]; at 11.0 µM 4% | [13]; at 33.0 µM 34% | [14]; at 1.2 µM -1% | [14]; at 3.7 µM 5% | [14]; at 11.0 µM 0% | [14]; at 33.0 µM 45%
active: [1]; at 100.0 µM 93% | [3]; at 100.0 µM 95% | [4]; [16] 73% | [4]; at 50.0 µM 95.7% | [4]; at 100.0 µM 92% | [5]; at 50.0 µM 97.8% | [5]; at 100.0 µM 95% | [6]; at 100.0 µM 95% | [7]; at 50.0 µM 97.3% | [8]; at 100.0 µM 95% | [9]; at 50.0 µM 93.7% | [10]; at 50.0 µM 98.7% | [10]; at 100.0 µM 94% | [11]; at 100.0 µM 96% | [12]; at 100.0 µM 96% | [13]; at 100.0 µM 94% | [14]; at 100.0 µM 94%
